# Key:
# Assay in all cases: DAPPL (digital affinity profiling via proximity ligation, sequencing); 10 mM Tris-HCl pH 7.5, 50 mM NaCl, 1 mM DTT, 4% glycerol, room temperature, 30 min; GST-TFs on glutathione beads, 16-mer random dsDNA library, 0.1% formaldehyde crosslink after washing; high values mean tight binding
# FEV = molecular target: T1, FEV (Homo sapiens, UniProt Q99581 1-238); details: protein: recombinant; tags: N-terminal GST; dsDNA, one strand shown
# T1 sequence: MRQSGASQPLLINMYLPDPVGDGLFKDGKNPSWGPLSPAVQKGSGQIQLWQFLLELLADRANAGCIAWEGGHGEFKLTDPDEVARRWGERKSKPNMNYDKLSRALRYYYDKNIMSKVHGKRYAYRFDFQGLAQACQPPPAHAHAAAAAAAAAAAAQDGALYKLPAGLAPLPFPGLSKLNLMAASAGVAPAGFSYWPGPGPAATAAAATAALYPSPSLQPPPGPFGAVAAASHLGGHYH
# Outline: (§1)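 In yeast, human transcription factors were expressed with a GST fusion, then pulled down on glutathione beads and given DNA barcodes. Pooled with a tag-only sample, they were exposed to 200 nmole of a 16-mer random double-stranded DNA library (Tris/NaCl/DTT/glycerol buffer, room temperature, 30 min), washed, crosslinked with 0.1% formaldehyde, proximity-ligated using BsaI/T4 ligase for 1 h at 37 °C, PCR-amplified and read on an Illumina NextSeq500. Each hexamer's frequency of reads for a factor, divided by the matching frequency for the tag-only sample, gives the binding signal.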
# ETV5 = ETV5 (Homo sapiens, UniProt P41161 1-510); details: protein: recombinant; tags: N-terminal GST; dsDNA, one strand shown
# Sequence of ETV5 (P41161 whole entry): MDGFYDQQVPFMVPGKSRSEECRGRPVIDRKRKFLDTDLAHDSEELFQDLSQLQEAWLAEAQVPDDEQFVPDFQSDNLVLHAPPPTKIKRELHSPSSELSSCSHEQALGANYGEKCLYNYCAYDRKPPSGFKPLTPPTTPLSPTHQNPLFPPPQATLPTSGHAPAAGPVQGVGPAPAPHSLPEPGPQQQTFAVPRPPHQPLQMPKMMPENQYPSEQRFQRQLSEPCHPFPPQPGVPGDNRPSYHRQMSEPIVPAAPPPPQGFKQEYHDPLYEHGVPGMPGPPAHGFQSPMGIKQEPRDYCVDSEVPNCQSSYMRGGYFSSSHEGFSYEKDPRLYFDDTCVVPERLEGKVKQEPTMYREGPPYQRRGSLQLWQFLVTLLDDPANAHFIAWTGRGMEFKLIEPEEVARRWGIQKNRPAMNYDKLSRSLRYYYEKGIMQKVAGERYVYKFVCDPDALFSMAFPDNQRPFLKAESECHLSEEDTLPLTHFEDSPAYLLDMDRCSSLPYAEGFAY
# Outline: as §1
# HSF1 = HSF1 (Homo sapiens, UniProt Q00613 1-529); details: protein: recombinant; tags: N-terminal GST; chain copies: 3; dsDNA, one strand shown
# Sequence of HSF1 (Q00613 whole entry): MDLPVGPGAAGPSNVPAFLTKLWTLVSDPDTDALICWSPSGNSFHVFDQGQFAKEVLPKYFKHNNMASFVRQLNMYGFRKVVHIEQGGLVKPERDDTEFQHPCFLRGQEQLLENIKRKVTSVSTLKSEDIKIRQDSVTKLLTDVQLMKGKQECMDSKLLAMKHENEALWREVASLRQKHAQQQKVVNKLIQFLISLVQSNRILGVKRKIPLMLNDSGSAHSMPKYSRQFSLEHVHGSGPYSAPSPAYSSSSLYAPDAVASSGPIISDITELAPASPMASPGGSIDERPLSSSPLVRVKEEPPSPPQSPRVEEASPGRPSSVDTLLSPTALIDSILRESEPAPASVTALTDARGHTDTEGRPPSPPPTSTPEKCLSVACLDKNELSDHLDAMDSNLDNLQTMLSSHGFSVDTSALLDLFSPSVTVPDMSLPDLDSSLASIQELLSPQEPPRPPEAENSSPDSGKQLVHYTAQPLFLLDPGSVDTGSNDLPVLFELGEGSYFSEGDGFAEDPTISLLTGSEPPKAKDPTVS
# Outline: as §1
# SPIC = molecular target: T2, SPIC (Homo sapiens, UniProt Q8N5J4 1-248); details: protein: recombinant; tags: N-terminal GST; dsDNA, one strand shown
# T2 sequence: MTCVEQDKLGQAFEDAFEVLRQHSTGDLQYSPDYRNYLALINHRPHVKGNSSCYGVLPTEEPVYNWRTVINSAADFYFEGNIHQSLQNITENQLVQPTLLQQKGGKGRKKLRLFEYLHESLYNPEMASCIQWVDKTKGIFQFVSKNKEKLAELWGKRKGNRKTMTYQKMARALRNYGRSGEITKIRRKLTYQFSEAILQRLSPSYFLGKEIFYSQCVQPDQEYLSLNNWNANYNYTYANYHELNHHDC
# Outline: as §1
# ELF4 = ELF4 (Homo sapiens, UniProt Q99607 1-663); details: protein: recombinant; tags: N-terminal GST; dsDNA, one strand shown
# Sequence of ELF4 (Q99607 whole entry): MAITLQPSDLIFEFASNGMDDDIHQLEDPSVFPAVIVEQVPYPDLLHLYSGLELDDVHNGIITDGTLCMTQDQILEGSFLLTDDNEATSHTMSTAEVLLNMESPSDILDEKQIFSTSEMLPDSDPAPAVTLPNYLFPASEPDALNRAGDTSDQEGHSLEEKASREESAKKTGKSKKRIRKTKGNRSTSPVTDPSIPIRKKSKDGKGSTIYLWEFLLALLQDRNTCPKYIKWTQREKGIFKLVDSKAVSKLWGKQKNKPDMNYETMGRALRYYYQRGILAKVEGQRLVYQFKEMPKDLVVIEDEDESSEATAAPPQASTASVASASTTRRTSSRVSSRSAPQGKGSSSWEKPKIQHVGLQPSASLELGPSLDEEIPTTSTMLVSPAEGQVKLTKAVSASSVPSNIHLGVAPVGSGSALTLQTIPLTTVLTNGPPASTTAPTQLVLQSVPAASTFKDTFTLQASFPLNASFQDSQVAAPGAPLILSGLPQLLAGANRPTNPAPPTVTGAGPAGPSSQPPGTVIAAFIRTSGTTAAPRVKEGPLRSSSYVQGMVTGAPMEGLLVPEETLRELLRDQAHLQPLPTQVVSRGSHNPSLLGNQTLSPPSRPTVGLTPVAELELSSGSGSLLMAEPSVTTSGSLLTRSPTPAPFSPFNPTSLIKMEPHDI
# Outline: as §1
# ELK4 = molecular target: T3, ELK4 (Homo sapiens, UniProt P28324-2 1-405); details: protein: recombinant; tags: N-terminal GST; dsDNA, one strand shown
# T3 sequence: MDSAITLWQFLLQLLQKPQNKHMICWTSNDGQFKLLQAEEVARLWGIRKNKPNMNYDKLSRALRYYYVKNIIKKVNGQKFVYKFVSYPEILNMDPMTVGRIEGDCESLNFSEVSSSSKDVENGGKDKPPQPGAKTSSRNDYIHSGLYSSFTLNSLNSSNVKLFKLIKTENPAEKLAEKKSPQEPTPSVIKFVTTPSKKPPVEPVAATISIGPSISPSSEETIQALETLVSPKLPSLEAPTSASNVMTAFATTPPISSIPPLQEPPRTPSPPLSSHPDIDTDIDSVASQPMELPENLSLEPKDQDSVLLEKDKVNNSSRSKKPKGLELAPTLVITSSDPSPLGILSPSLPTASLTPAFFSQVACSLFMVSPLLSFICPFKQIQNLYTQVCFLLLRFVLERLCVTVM
# Outline: as §1
# ETV2 = molecular target: T4, ETV2 (Homo sapiens, UniProt O00321 1-342); details: protein: recombinant; tags: N-terminal GST; dsDNA, one strand shown
# T4 sequence: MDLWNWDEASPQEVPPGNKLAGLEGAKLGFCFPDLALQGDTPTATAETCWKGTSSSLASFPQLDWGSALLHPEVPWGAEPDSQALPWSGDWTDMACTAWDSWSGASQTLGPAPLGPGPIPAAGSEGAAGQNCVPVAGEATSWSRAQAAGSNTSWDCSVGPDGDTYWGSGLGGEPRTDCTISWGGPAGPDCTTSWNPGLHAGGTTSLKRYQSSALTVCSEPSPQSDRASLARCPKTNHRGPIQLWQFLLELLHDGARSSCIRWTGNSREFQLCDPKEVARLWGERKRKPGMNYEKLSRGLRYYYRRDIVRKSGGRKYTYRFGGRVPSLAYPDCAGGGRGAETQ
# Outline: as §1
# ELF3 = molecular target: T5, ELF3 (Homo sapiens, UniProt P78545 1-371); details: protein: recombinant; tags: N-terminal GST; dsDNA, one strand shown
# T5 sequence: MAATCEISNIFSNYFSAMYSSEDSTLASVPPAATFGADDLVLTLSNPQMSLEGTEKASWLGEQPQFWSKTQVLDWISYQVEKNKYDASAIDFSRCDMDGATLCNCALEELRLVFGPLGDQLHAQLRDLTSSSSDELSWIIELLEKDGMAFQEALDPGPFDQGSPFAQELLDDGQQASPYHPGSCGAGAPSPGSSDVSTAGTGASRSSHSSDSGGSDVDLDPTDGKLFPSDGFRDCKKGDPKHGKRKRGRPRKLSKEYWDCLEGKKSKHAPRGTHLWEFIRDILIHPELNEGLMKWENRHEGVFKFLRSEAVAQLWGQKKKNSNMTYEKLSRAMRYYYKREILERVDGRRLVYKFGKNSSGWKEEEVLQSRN
# Outline: as §1
# CRX = CRX (Homo sapiens, UniProt O43186 1-299); details: protein: recombinant; tags: N-terminal GST; dsDNA, one strand shown
# Sequence of CRX (O43186 whole entry): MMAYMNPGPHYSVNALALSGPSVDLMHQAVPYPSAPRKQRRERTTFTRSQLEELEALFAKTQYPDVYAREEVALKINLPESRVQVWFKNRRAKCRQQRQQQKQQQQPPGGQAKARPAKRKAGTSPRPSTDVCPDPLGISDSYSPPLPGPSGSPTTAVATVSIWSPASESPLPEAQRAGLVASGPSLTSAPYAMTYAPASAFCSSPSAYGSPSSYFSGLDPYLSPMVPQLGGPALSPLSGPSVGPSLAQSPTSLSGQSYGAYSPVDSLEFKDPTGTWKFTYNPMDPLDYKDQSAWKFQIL
# Outline: as §1
# ETV1 = ETV1 (Homo sapiens, UniProt P50549 1-477); details: protein: recombinant; tags: N-terminal GST; dsDNA, one strand shown
# Sequence of ETV1 (P50549 whole entry): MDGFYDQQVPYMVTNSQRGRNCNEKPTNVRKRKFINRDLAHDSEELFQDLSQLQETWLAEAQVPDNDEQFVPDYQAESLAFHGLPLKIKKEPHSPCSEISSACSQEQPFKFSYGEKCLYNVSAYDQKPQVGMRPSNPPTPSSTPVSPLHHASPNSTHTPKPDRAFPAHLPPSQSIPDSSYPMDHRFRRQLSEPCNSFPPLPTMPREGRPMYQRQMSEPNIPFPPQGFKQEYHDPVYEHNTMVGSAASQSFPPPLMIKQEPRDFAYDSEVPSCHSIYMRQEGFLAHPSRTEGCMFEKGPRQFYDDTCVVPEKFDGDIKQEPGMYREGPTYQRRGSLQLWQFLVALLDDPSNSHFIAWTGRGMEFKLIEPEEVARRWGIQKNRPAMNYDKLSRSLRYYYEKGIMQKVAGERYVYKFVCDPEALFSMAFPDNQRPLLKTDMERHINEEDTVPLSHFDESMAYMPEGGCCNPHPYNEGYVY
# Outline: as §1
# ERF = molecular target: T6, ERF (Homo sapiens, UniProt P50548 1-548); details: protein: recombinant; tags: N-terminal GST; dsDNA, one strand shown
# T6 sequence: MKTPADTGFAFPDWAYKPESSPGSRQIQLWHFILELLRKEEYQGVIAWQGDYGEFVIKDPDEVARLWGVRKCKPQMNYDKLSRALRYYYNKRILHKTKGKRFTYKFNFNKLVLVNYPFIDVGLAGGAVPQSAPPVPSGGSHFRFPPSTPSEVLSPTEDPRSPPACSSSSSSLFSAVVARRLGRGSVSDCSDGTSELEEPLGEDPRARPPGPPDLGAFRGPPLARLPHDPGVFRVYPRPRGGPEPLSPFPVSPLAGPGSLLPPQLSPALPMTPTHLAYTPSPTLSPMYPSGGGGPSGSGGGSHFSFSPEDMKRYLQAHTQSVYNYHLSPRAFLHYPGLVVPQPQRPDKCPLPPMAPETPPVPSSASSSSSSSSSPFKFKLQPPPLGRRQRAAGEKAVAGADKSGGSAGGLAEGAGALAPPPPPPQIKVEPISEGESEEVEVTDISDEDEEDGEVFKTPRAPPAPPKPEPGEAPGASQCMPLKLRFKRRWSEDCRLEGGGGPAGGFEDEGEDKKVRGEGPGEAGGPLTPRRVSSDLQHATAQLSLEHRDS
# Outline: as §1
# ETV3L = molecular target: T7, ETV3L (Homo sapiens, UniProt Q6ZN32 1-361); details: protein: recombinant; tags: N-terminal GST; dsDNA, one strand shown
# T7 sequence: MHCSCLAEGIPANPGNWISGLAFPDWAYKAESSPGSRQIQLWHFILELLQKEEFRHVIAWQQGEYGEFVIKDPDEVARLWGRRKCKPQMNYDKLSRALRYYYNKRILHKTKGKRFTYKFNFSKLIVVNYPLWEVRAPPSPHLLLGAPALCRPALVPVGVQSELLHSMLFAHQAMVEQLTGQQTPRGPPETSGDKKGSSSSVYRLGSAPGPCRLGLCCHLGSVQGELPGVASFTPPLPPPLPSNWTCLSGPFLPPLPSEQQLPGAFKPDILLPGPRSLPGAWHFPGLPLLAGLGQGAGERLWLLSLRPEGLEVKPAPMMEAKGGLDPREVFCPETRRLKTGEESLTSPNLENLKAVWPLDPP
# Outline: as §1
# ETS2 = molecular target: T8, ETS2 (Homo sapiens, UniProt P15036 1-469); details: protein: recombinant; tags: N-terminal GST; dsDNA, one strand shown
# T8 sequence: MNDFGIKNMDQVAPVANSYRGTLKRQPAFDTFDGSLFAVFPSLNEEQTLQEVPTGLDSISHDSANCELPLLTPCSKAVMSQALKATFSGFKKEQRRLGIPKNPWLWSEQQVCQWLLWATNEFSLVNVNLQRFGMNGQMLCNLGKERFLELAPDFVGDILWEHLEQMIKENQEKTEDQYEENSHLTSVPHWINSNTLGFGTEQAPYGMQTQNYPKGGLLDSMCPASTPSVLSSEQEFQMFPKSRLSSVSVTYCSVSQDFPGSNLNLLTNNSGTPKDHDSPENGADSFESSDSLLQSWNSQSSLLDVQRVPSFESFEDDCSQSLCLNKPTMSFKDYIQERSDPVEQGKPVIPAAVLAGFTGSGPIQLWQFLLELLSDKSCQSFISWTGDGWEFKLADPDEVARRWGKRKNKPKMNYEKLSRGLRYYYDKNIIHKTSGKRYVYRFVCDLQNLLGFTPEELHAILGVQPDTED
# Outline: as §1
# SPDEF = molecular target: T9, SPDEF (Homo sapiens, UniProt O95238 1-335); details: protein: recombinant; tags: N-terminal GST; dsDNA, one strand shown
# T9 sequence: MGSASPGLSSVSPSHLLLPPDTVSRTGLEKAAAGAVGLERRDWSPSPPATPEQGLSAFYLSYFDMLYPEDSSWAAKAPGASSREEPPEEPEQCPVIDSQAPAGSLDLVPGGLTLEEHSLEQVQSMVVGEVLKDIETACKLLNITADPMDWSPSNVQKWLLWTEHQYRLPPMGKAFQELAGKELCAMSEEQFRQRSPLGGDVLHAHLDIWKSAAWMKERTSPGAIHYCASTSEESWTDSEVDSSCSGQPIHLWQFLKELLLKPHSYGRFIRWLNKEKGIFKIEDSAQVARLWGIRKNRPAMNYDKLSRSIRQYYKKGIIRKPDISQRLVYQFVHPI
# Outline: as §1
# ETV7 = molecular target: T10, ETV7 (Homo sapiens, UniProt Q9Y603 1-341); details: protein: recombinant; tags: N-terminal GST; dsDNA, one strand shown
# T10 sequence: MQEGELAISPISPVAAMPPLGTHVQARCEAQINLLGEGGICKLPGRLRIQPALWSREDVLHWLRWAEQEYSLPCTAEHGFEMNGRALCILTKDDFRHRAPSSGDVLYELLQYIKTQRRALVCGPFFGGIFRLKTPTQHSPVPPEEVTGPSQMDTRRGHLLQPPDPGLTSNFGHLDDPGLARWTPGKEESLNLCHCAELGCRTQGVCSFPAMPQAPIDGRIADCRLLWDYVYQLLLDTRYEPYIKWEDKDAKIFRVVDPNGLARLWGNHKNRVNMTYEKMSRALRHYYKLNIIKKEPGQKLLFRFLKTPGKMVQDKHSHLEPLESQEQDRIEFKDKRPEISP
# Outline: as §1
# ELF5 = molecular target: T11, ELF5 (Homo sapiens, UniProt Q9UKW6-2 1-255); details: protein: recombinant; tags: N-terminal GST; dsDNA, one strand shown
# T11 sequence: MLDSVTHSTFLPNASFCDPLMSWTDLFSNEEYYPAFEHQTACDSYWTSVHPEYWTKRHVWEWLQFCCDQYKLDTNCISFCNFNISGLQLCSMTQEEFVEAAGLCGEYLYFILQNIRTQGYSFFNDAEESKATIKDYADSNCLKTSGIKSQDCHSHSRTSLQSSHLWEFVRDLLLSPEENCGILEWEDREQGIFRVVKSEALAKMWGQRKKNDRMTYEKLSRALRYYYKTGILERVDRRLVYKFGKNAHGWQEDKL
# Outline: as §1
# ETV3 = molecular target: T12, ETV3 (Homo sapiens, UniProt P41162-2 1-143); details: protein: recombinant; tags: N-terminal GST; dsDNA, one strand shown
# T12 sequence: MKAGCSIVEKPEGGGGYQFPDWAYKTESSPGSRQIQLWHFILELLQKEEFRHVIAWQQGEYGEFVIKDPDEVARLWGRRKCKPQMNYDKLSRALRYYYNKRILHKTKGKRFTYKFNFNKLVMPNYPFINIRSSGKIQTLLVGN
# Outline: as §1
# ETV6 = ETV6 (Homo sapiens, UniProt P41212 1-452); details: protein: recombinant; tags: N-terminal GST; dsDNA, one strand shown
# Sequence of ETV6 (P41212 whole entry): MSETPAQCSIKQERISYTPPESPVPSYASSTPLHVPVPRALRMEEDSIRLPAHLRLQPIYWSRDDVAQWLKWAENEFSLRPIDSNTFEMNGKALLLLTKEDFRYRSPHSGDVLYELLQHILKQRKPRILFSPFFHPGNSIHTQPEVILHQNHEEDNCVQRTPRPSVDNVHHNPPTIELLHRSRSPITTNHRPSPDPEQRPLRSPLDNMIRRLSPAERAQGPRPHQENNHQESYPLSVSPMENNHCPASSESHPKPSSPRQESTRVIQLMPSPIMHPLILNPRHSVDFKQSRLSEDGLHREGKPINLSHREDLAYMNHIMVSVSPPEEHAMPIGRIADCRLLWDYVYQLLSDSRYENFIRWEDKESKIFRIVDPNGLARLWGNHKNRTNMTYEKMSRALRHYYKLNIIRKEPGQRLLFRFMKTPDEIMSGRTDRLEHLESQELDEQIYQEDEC
# Outline: as §1
sequence,measurement,setting,value
ATCATC,binding signal,FEV,"1.11 fold enrichment (6-mer frequency, TF over GST control)"
same,binding signal,ETV5,"1.1 fold enrichment (6-mer frequency, TF over GST control)"
same,binding signal,HSF1,"1.4 fold enrichment (6-mer frequency, TF over GST control)"
same,binding signal,SPIC,"1.24 fold enrichment (6-mer frequency, TF over GST control)"
same,binding signal,ELF4,"1.17 fold enrichment (6-mer frequency, TF over GST control)"
same,binding signal,ELK4,"1.31 fold enrichment (6-mer frequency, TF over GST control)"
same,binding signal,ETV2,"1.21 fold enrichment (6-mer frequency, TF over GST control)"
same,binding signal,ELF3,"1.26 fold enrichment (6-mer frequency, TF over GST control)"
same,binding signal,CRX,"1.56 fold enrichment (6-mer frequency, TF over GST control)"
same,binding signal,ETV1,"1.12 fold enrichment (6-mer frequency, TF over GST control)"
same,binding signal,ERF,"1.08 fold enrichment (6-mer frequency, TF over GST control)"
same,binding signal,ETV3L,"1.23 fold enrichment (6-mer frequency, TF over GST control)"
same,binding signal,ETS2,"1.25 fold enrichment (6-mer frequency, TF over GST control)"
same,binding signal,SPDEF,"1.16 fold enrichment (6-mer frequency, TF over GST control)"
same,binding signal,ETV7,"1 fold enrichment (6-mer frequency, TF over GST control)"
same,binding signal,ELF5,"1.17 fold enrichment (6-mer frequency, TF over GST control)"
same,binding signal,ETV3,"1.23 fold enrichment (6-mer frequency, TF over GST control)"
same,binding signal,ETV6,"1.1 fold enrichment (6-mer frequency, TF over GST control)"

# Reference: article PMC7862700, “An all-to-all approach to the identification of sequence-specific readers for epigenetic DNA modifications on cytosine”
